# CYP2C19 act – cytochrome P450 2C19 (human) activation. recombinant CYP2C19, luciferin-H EGE luminescence; active compounds read high; 0 = fully inhibited enzyme, 1 = untreated enzyme. activation factor at 5 µM. 96,000 tested, under 10 active;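 active means activation factor of at least 2 at 5 µM in the primary screen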;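 further: 0 = wells with 2.5 mM tranylcypromine and 1 = vehicle-only wells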
# PostGolgi ctrl – inhibits growth of the yeast control strain | efflux-deficient yeast background strain, growth absorbance A615, 16 h | inhibition, % at 10 µM | 98,000 compounds, 5% hits | AID 738
# CYP2C9 inh – inhibitors of human CYP2C9 | P11712 | CYP2C9 Supersomes, luciferin-H conversion, luminescence | 96,000 compounds, 20% hits | inhibition, % at 5 µM | AID 777;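 active means blocking of liver enzyme CYP2C9 beyond about 50% at 5 µM, limit read from the data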
# Target sequence (P11712 whole entry, looked up): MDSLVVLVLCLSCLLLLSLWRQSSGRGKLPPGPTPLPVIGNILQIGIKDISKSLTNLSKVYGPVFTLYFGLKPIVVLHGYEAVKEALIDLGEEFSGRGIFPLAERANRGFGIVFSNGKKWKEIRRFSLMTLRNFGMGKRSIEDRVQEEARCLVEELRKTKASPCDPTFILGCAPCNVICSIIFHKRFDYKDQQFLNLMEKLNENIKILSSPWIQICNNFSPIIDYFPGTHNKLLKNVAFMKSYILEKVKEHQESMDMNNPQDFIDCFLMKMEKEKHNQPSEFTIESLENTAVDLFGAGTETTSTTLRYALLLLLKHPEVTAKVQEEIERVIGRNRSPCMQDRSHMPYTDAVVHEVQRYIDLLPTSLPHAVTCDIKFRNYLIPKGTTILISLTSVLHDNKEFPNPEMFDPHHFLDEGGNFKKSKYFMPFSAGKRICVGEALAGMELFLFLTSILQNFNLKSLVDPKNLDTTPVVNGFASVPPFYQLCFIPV
# CYP2C19 inh – blocks human cytochrome P450 2C19. CYP2C19 Supersomes, luciferin-H EGE luminescence, 30 min. 96,000 compounds, 21% hits. AID 778. inhibition, % at 5 µM. P33261;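 active means CYP2C19 inhibition above a set limit at 5 µM in the primary screen, cut at about 50% in these data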;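 further: plate controls were negative control wells for no effect and 2.5 mM tranylcypromine positive control for full effect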
# PostGolgi yeast – growth inhibition of a yeast mutant, post-Golgi transport screen; inhibition, % at 10 µM; 98,000 compounds, 0.9% hits; AID 739; post-Golgi transport phenotypic cell assay;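 further: yeast cells grown in 1536-well plates; yeast grown about 18 h at 30C before absorbance read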
# CYP2C9 activ – activators of human CYP2C9 | P11712 | recombinant CYP2C9, luciferin-H conversion, luminescence; active compounds read high; factor 1 = untreated enzyme, 0 = blocked | activation factor at 5 µM | 96,000 compounds, 1.4% hits;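 active means activation factor of 2 or more for CYP2C9 at a 5 µM dose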;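 further: 0 = sulfaphenazole-blocked wells and 1 = vehicle-only wells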
# Active calls of the source: *; . = no result shown. This is a sample that favours compounds with a hit; in the whole collection about 32% have one here. Unless noted, no stated cut-off is given here; in the data, active means inhibition above about 30%; inactive means the rest.
SMILES,CYP2C19 act,PostGolgi ctrl,CYP2C9 inh,CYP2C19 inh,PostGolgi yeast,CYP2C9 activ
CCN(CC)S(=O)(=O)c1ccc(-c2nnc3sc4cccc(C)c4n23)cc1,0.3,26.4,78.0*,72.2*,0.0,0.2
O=C(CSc1nnc(CNc2ccc(Cl)cc2)o1)Nc1nc2ccccc2s1,1.1,-3.7,46.0,-10.6,-8.7,0.5
O=C(O)CCC(=O)NC1CCCCCCC1,1,10.2,-8.3,-1.9,9.1,1.1
CCOC(=O)C(CCCOc1ccc(C)cc1)C(=O)OCC,0.7,4.7,28.6,34.6,7.6,0.7
CN1c2ccsc2C(O)=C(C(=S)Nc2ccc(F)c(Cl)c2)S1(=O)=O,1,0.3,84.1*,-0.4,-5.6,0.2
NC(=O)c1ccc(-n2nnnc2Oc2ccccc2C(=O)N2CCOCC2)cc1,1.1,-6.3,1.7,-14.9,-9.2,1
CC(=O)N1CCc2cc(S(=O)(=O)N3CCOCC3)ccc21,1,8.3,-0.6,-1.0,-0.9,1
CCN(CC)CCCN(Cc1cc2cc3c(cc2[nH]c1=O)OCCO3)C(=O)Nc1ccc(F)cc1,0.8,0.6,6.3,19.1,34.9*,0.9
COc1ccccc1NS(=O)(=O)c1cc(C(=O)NCc2ccco2)ccc1C,0.4,7.1,28.3,61.1*,-16.4,0.7
COc1ccc(C(=O)c2ccc(OC)cc2O)c(O)c1,0.6,6.5,-15.4,37.6,25.5,1.2
COC(=O)c1ccccc1N1C(=O)[C@@H]2C(c3ccc(Br)cc3)=NO[C@@H]2C1=O,0,3.4,45.9,99.3*,3.2,0.5
C/C(=N\NC(=O)C1COc2ccccc2O1)c1cccs1 (stereo not given),0.2,3.4,30.1,79.7*,1.3,0.7
CCOC(=O)N1CCN(C(=O)C2CCN(S(=O)(=O)c3cc(Cl)ccc3Cl)CC2)CC1,0.5,17.8,-143.0,51.4*,1.2,2.4*
CC(=O)Nc1ccc2oc(-c3ccccc3Br)nc2c1,0.7,10.6,72.6*,27.2,-1.4,0.3
COc1ccc(N2C(=O)CN=C2Nc2nc(C)cc(C)n2)cc1OC,1,5.8,-13.1,-4.9,-9.3,1.1
CCCCOc1cccc(OCCCC)c1C(=O)Nc1cc(C)on1,0.7,27.2,15.4,34.3,-5.9,0.8
CCN(CC)c1nc(OC)nc(-n2nnc(C(C)=O)c2C)n1,1.1,-11.6,-10.0,-5.7,-0.7,1.1
COc1cccc(-n2c(=O)[nH]cc(C(=O)Nc3ccc4c(c3)OCCO4)c2=O)c1,.,8.9,.,.,0.9,.
CCOc1ccc2[nH]c(=O)c(C(c3nnnn3Cc3ccco3)N3CCC(C)CC3)cc2c1 (stereo not given),0.4,0.0,39.5,61.8*,5.8,0.6
CCCCN1C(=O)C2ON(c3ccccc3C)C(c3ccco3)C2C1=O (stereo not given),0.2,24.6,95.7*,77.3*,-13.7,0
COc1ccc(Nc2nc3ccccc3n3nnnc23)cc1,1,3.1,14.9,3.2,-8.3,0.9
CCCN(CCO)Cc1ccc2ccccc2c1,0.5,-10.7,3.6,51.6*,3.9,1
Cc1ccc(-c2cc(C(F)F)nc(NCc3cccnc3)n2)cc1,.,43.8*,.,.,0.9,.
COc1cc(SC)ccc1C(=O)Nc1ccc2c(c1)OCCO2,0.1,21.1,57.8*,90.8*,1.4,0.4
COc1ccc(N2CCN(CC(O)c3c[nH]c4ccc(OC)cc34)CC2C)cc1 (stereo not given),0.8,-1.9,27.8,22.5,3.8,0.7
O=C(O)c1ccc(C2CCCCC2)cn1,0.8,-0.7,3.7,16.0,0.5,1
CCOc1ccc(S(=O)(=O)N2CCCCCC2)cc1,0.1,8.6,4.9,91.8*,22.7,1
COc1ccc(OC)c(N(CC(=O)N2CCc3ccccc3C2)S(C)(=O)=O)c1,0.8,4.1,4.3,23.8,0.6,1
Cc1ccc(NC(=O)Cc2ccc(F)cc2)cc1,0,18.8,18.3,97.1*,-3.5,0.8
O=C(CCC(=O)c1cccs1)OCC(=O)N1CCN(C(=O)c2ccco2)CC1,0.9,-0.8,12.1,12.2,3.9,0.9

# Assay outcomes as filed in PubChem.
